ELG1 genotoxic – inducers of genotoxicity in HEK293T ELG1-luciferase cells. 1.3% of 330,000 active. HEK293T ELG1-luciferase reporter, luminescence, 16 h. Potency, µM (highest dose often 46 µM), actives largely listed as activators; note: nearly all actives have a fitted effect of over 60% in size
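After overnight (16 hr) compound treatment at 37 °C, ELG1-luciferase HEK293T cells were lysed with ONE-Glo; luminescence quantified 30 min later at room temperature.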
NPC1 promoter act – NPC1 promoter activation; 2.4% of 320,000 active; Potency, µM (doses to about 9.22 µM), most hits filed as activators; Huh7 NPC1 promoter luciferase reporter, 24 h; note: nearly all actives have a fitted effect of over 60% in size
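Stable NPC1-promoter luciferase Huh7 line; cpd (DMSO) 24 h, 37 °C, 5% CO2; Amplite luciferase reagent 10 min RT; luminescence readout. qHTS format.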
Rab9 prom act – activators of Rab9 promoter | Huh7 Rab9 promoter-luciferase reporter, luminescence, 24 h | Potency, µM (highest dose often 9.22 µM), hits mostly activators | 2.8% of 320,000 active; note: nearly all actives have a fitted effect of over 60% in size
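Rab9 promoter-driven luciferase in stably transfected Huh7 cells; 1500 cells/well rested 2 h, exposed to compound in DMSO for 24 h at 37 °C, 5% CO2. Luminescence read 10 min after adding luciferase reagent at ambient temperature.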
ELG1 repair inh – inhibitors of ELG1-dependent DNA repair in HEK293T cells; HEK293T ELG1-luciferase reporter, luminescence, 16 h; DNA damage induced by 5-fluorouridine; Potency, µM (top dose mostly 46.1 µM), hits mostly inhibitors; 2.3% of 330,000 active; note: nearly all actives have a fitted effect of over 55% in size
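Cells (2,000 per well) received 5-fluorouridine plus test compound or DMSO and were incubated 16 hr at 37 °C, 5% CO2. Luciferase activity was read by luminescence 30 min after ONE-Glo addition; signal suppression marked inhibition of damage-induced ELG1 function.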
FLuc counter – firefly luciferase modulation, counter-screen for miR-21 project; P08659; purified FLuc, Km substrates, luminescence inhibition; Potency, µM (highest dose often 57.5 µM), usual class: inhibitors; 6.9% of 360,000 active; AID 588342; note: nearly all actives have a fitted effect of over 55% in size
Target sequence (P08659 whole entry, looked up): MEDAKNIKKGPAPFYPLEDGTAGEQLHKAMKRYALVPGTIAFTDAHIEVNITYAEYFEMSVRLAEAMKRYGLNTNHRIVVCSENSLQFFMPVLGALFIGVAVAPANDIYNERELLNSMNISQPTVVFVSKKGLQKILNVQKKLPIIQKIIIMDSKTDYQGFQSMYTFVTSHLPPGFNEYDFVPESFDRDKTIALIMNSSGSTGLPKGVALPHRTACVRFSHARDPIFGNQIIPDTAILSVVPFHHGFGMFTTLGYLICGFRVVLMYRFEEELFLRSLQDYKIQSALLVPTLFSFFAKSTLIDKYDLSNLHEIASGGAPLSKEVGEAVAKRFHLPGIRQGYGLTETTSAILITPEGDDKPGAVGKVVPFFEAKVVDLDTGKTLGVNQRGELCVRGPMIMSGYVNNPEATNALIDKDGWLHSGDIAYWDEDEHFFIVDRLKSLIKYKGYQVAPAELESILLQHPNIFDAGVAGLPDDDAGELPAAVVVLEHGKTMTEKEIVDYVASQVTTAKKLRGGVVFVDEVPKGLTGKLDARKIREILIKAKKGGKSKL
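Purified P. pyralis luciferase, 10 nM final, with Km-level 10 uM D-luciferin and 10 uM ATP in 50 mM Tris acetate pH 7.5, 10 mM Mg acetate, 0.01% Tween-20, 0.05% BSA; 6-point qHTS titration about 60 µM downward; luminescence read.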
SMN2 splice enh – increases expression of the SMN2 splice variant; Potency, µM (highest dose often 46.1 µM), usual class: activators; AID 1458; 2.8% of 210,000 active; HEK293 SMN2-luciferase splicing reporter, luminescence, 30-36 h; note: nearly all actives have a fitted effect of over 55% in size
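qHTS luciferase splicing reporter: luminescence rises when SMN2 exon 7 is included in transfected HEK293 cells. Compound exposure lasted 30-36 h at 37C, with 4.5 mM final sodium butyrate as control, followed by a ONE-Glo read.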
Hits are given with their value; - = inactive; ? = inconclusive; . = no result given. Shown are actives, neighbours in structure and some others; about 9.2% of the full set was active somewhere. Calls come from the whole dose curve; as a rule, active = well fitted curve in the direction sought with a large enough effect; inconclusive = small, poorly fitted or top-dose-only effect, or another doubt; inactive = no such curve, though single readings can be large; an effect the other way counts as inactive or inconclusive.

SMILES	ELG1 genotoxic	NPC1 promoter act	Rab9 prom act	ELG1 repair inh	FLuc counter	SMN2 splice enh
CCCCCCCCC1=NCCc2c1[nH]c1ccccc21	-	-	-	-	-	.
CCOc1ccc(CCNC(=O)CSc2nnnn2-c2ccccc2Cl)cc1OCC	.	.	.	.	-	-
CCc1ccc2[nH]c(C(=O)Nc3ccc(Br)c(C)n3)cc2c1	?	2.2µM	1.4µM	?	?	.
Cc1ccc(CN2C(=O)N/C(=C\c3ccc(N4CCOCC4)cc3)C2=O)cc1	-	-	-	?	-	?
Cc1cc(C)c(OCC(=O)Nc2ccccc2N2CCCCC2)c(C)c1	-	-	-	-	-	.
Cn1c(-c2ccccc2)cc(=O)c2ccccc21	-	-	-	-	-	-
N/C(=N\OC(=O)C12CC3CC(CC(C3)C1)C2)c1ccccc1	-	-	-	-	4.8µM	-
O=Cc1cccn1-c1ccc(O)cc1	-	-	-	-	?	.
Nc1ccc(C(=O)Nc2ccc3nc(-c4ccncc4)[nH]c3c2)cc1	-	-	-	-	17µM	?
O=C(CCCn1c(=O)c2sccc2n(Cc2cccc(Cl)c2)c1=O)NCc1ccc2c(c1)OCO2	.	.	.	.	-	-
COc1cc(SC)ccc1C(=O)Nc1ccc2c(c1)OCCO2	?	?	0.891µM	?	0.536µM	5.62µM
CC(=O)n1cc(/C=N/NC(=O)c2ccc([N+](=O)[O-])cc2)c2ccccc21	-	-	-	-	6.7µM	.
COc1ccccc1OCC(=O)Nc1cccc(N(C)S(C)(=O)=O)c1	-	-	-	-	17µM	-
CC(C)CCn1c(SCC(=O)NC2CCS(=O)(=O)C2)nc2cc(Cl)ccc2c1=O (stereo unspecified)	-	-	-	?	-	.
COc1ccc(/C=N/Nc2ncnc3c2[nH]c2ccc(C)cc23)c(OC)c1OC	?	-	-	-	?	.
O=C(NCC(=O)N1CCCC(C(F)(F)F)C1)c1ccc(Oc2ccccc2)cc1 (stereo unspecified)	?	?	2.5µM	?	0.27µM	.
CC(CCc1ccccc1)NC(=O)CCNC(=O)c1ccccc1Cl (stereo unspecified)	-	.	.	-	.	.
O=C(Nc1ccccc1)Nc1ccc(Br)c(Cl)c1	-	?	-	-	6.7µM	?
Cc1ccc(C(=O)NC(=S)NCC2CCCO2)cc1 (stereo unspecified)	?	2.82µM	?	?	16.9µM	14.1µM
C=CCn1c(NCc2ccc3c(c2)OCO3)nc2ccccc21	-	-	-	?	15µM	-
O=C1CC(c2ccc3c(c2)OCCO3)Oc2ccccc21 (stereo unspecified)	?	3.2µM	2.8µM	?	21µM	.
CCOc1ccc(-c2nnc(SCC(=O)Nc3cccc(C#N)c3)o2)cc1	.	.	.	.	19µM	.
C=C1CC[C@@]23CC[C@]4(C)[C@@](OC2=O)([C@@H]3C1)[C@H]1O[C@H]1C1[C@@]2(C)CC[C@H](O)C(C)(C)C2CC[C@]14C (stereo partly specified)	-	-	-	-	-	.
CCC(C)(C)NC(=O)C(c1ccc(C)cc1)N(CC1CCCO1)C(=O)c1csnn1 (stereo unspecified)	-	-	-	-	-	.
O=C(Nc1cccnc1)c1cc2c(ccc3ccccc32)o1	.	.	.	.	0.953µM	11.2µM
SMILES	ELG1 genotoxic	NPC1 promoter act	Rab9 prom act	ELG1 repair inh	FLuc counter	SMN2 splice enh
COC(=O)c1sc(N)c(C(=O)OC)c1COC(=O)CCNS(=O)(=O)c1ccc(C)cc1	-	-	-	10µM	-	-
O=C(Nc1ccc(N=Nc2ccccc2)cc1)c1ccccc1Cl	?	1.78µM	2.51µM	?	3.79µM	11.2µM
COc1ccc(C(=O)/C=C/c2cn(CC(O)CN3CCOCC3)c3ccccc23)cc1 (stereo unspecified)	-	-	-	?	15.1µM	-
Cc1cccc(C(=O)O/N=C(\N)CS(=O)(=O)c2ccccc2)c1	-	-	-	-	-	.
CS(=O)(=O)N(CC(=O)Nc1ccc(S(=O)(=O)N2CCCC2)cc1)c1cccc(F)c1	-	-	-	-	-	.
CCOc1ccc(-c2cc(C(=O)NCCCN3CCN(CC)CC3)c3ccccc3n2)cc1	-	-	-	?	8.5µM	-
Cc1cccn2c(=O)nc(SCC(=O)Nc3ccc4c(c3)OCCO4)nc12	-	-	-	-	-	.
COCCn1c(=O)[nH]c2cc(C(=O)NCCN3CCN(c4cccc(Cl)c4)CC3)ccc2c1=O	-	-	-	20.6µM	-	-
Cc1cccc(-c2nc(SCC(=O)NCC3CCCO3)c3c(=O)n(C)c(=O)n(C)c3n2)c1 (stereo unspecified)	.	.	.	.	-	.
Cc1ccc(-c2nc3ccccc3[nH]2)cc1NC(=O)c1ccco1	-	-	-	-	15µM	.
CNc1nc2c(Cl)cc(Cl)cc2s1	-	-	-	?	-	.
Cc1cc(C(F)(F)Cl)n2ncc(-c3ccccn3)c2n1	-	-	-	-	-	.
COCCNC(=O)CSc1nnc(NC(=O)Nc2ccc(C)cc2)s1	.	.	.	.	12µM	.
CCOC(=O)CSc1ccc(-c2nc3cc(C)c(C)cc3[nH]2)cn1	?	?	?	?	1.07µM	-
Cc1cc(Oc2ccc(=O)[nH]n2)nc(Cl)n1	?	1µM	3.2µM	?	15µM	.
c1ccc(Sc2cnc3ccccc3n2)cc1	.	.	.	.	21.3µM	-
N#Cc1cccc2cccc(S(=O)(=O)N3CCOCC3)c12	-	-	-	-	-	.
Cc1cc(=O)[nH]c(N/N=C/c2ccc(C)o2)n1	-	-	-	-	-	-
N#Cc1c(NC(=O)c2ccccc2)sc2c1CCCCC2	?	0.794µM	0.562µM	?	?	0.631µM
O=C(Nc1ccccc1Br)c1ccc(N2CCCC2=O)cc1	?	?	2.5µM	?	15µM	.
OC1(c2ccc(OC(F)F)cc2)CSC(=Nc2cccnc2)N1Cc1ccco1 (stereo unspecified)	-	-	-	18.3µM	-	-
CCOc1cc2c(cc1OCC)C(c1ccc(C(=O)O)cc1)NCC2 (stereo unspecified)	-	-	-	-	-	.
O=C(COc1ccc(F)cc1Cl)NC1CCCCCC1	?	4µM	2.2µM	?	8.5µM	.
O=C(COC(=O)c1cc2ccccc2oc1=O)Nc1ccc(F)cc1F	?	2.2µM	2.5µM	?	7.6µM	.
O=c1c2ccccc2nc(COc2ccccc2)n1/N=C/c1cn[nH]c1-c1ccccc1	-	-	-	6.5µM	-	-
O=C(CCCN1C(=O)c2cccc3cccc(c23)C1=O)NC1CCS(=O)(=O)C1 (stereo unspecified)	-	-	-	-	4.8µM	.
CN(C)CCNC(=O)c1ccc(Cn2c(SCc3ccc(F)cc3)nc3cccnc32)cc1	.	.	.	.	6µM	.
O=C(O)c1ccc(N2C(=O)CC(N3CCN(c4ccc(Cl)cc4)CC3)C2=O)cc1 (stereo unspecified)	-	-	-	?	-	.
C/C(=N\NC(=O)c1ccncc1)c1cccc(NC(=O)c2ccc(Cl)s2)c1	-	-	-	?	19µM	.

From PubChem
